# Test results reported in ChEMBL document CHEMBL4513216, “Probing the Open Global Health Chemical Diversity Library for Multistage-Active Starting Points for Next-Generation Antimalarials” (ACS Infect Dis, 2020).
# Screen size: about 65,000 compounds; about 2,100 (3.2%) showed an effect of 50% or more. The median lay at about -52%. This is one part of a sample in which strong results are shown more often than they occur.
# Tested on: Plasmodium falciparum
# Assay: Screen against P. falciparum Asexual Blood Stage (ABS), at 5uM
# Assay type: functional, Dd2
# Conditions: tested at 5 uM
row,SMILES,INHIBITION [%]
1,Cc1ccc(CN2CCC3(CC2)NC(=O)CC3c2ccccc2)s1 (stereo not given),53.7
2,CO[C@H]1CCN(Cc2nccs2)C[C@@H]1Cc1ccccc1,-25.6
3,c1ccc(C2CCCN(Cc3cc4n(n3)CCNC4)CC2)cc1 (stereo not given),37.2
4,CC(C)CC(NCc1ccsc1)c1ccccn1 (stereo not given),60
5,COc1ccc(CN2CCc3ncnc(C4CC4)c3CC2)cc1,-30.4
6,Cc1csc(N2CCCN(C(=O)C3(C#N)CCCCC3)CC2)n1,-43.4
7,COCCCNC(=O)Cc1nc(-c2ccncc2)n[nH]1,-95.8
8,CCc1nccn1CC(=O)Nc1cccc(N2CCCC2)c1,-50.9
9,COc1ccc([C@@H]2CN(Cc3cccnc3N)C[C@H]2NC(C)=O)cc1,-59.7
10,CCN(C(=O)CN1CCCN(c2nc(C)ns2)CC1)C1CC1,-126
11,Cc1c[nH]c(C2COCCN2C(=O)c2n[nH]c(=O)c3ccccc23)n1 (stereo not given),-96.3
12,Cc1nc(C)n(CC2CCCN2Cc2cn3ccsc3n2)n1 (stereo not given),-20.5
13,c1cc(CN(CCCn2ccnc2)Cc2ccoc2)ccn1,-27
14,O=C(CN1C[C@@H]2CC[C@H]1CN(Cc1ccccn1)C2)NCc1cccs1,68.4
15,CCC(CNC(=O)c1ccccc1Br)N1CCc2ccccc2C1 (stereo not given),41.5
16,CCN(C(=O)CN1CCCC1c1ccc(OC)cc1)c1ccccc1 (stereo not given),18.8
17,CC(C)(C)c1ncc(C(=O)NCc2ccccc2CN2CCCC2)s1,-23.4
18,COc1c(CNCC(O)c2cccc(F)c2)c(C(C)C)nn1C (stereo not given),63.5
19,O=C1CO[C@@H]2CN(S(=O)(=O)c3ccc(F)cc3)C[C@H]2N1,-28.2
20,Cc1cnn(CC2CCCN2Cc2nccn2CC(F)(F)F)c1 (stereo not given),-0.234
21,CC(C)(C)n1nnnc1CN(CCc1ccccc1)Cc1ccccc1,20.2
22,COCCN1CCC(CNC(=O)C2(c3cccc(Cl)c3)CC2)C1 (stereo not given),-0.48
23,CCC1=N[C@@]2(CC[C@@H]3CN(Cc4ccc(F)cc4)C[C@@H]32)C(=O)N1C,40.2
24,Cc1cc(C)c(C(=O)NC(CN2CCCC2)c2ccccc2)c(=O)[nH]1 (stereo not given),-88.9
25,Cc1cc2n(n1)CC(CNCc1ccc(Oc3ccccc3)nc1)CN2 (stereo not given),58.9
26,NC(=O)Cn1ccc(O)c(Cc2ccc(Cl)cc2Cl)c1=O,-144
27,CN1CCO[C@@H]2CN(S(=O)(=O)c3cccs3)CC[C@@H]2C1,-22.2
28,CN1CCCN(c2ccc(F)cc2CNC(=O)c2cccnc2)CC1,-51.5

row,SMILES,INHIBITION [%]
1,COc1ccccc1C(C)(C)NCc1ccco1,65.7
2,Cc1ccc(-c2cc(C(F)(F)F)nc(N3CCOCC3)n2)s1,-17.2
3,Cc1ccc2c(c1)OCCCC2NCc1nnc2n1CCCCC2 (stereo not given),-139
4,CCC[C@@H]1CN(C(=O)c2ccccc2C(C)=O)C[C@H]1N(C)C,-112
5,Cc1ccsc1CNCCCOc1ccccn1,54.4
6,O=c1[nH][nH]cc1-c1ccnc(NCCN2CCCCC2)n1,-153
7,Cc1ccc(CN2CCC3(CCC3NC(=O)c3ccn(C)c3)CC2)s1 (stereo not given),55.9
8,CCS(=O)(=O)N1CCc2c(cccc2NC(=O)NCCO)C1,-14.1
9,COc1nc2ccn(CCNc3cc(C)ccn3)c(=O)c2cc1C#N,51.7
10,O=C(c1ccc[nH]1)N1C[C@H](OCc2ccccn2)[C@H]2COC[C@H]21,-89.2
11,C[C@@H](O)CNC(=O)c1nc(CC(=O)Nc2ccccc2)no1,-40.2
12,Cc1cc(CN(C)C2CCCN(Cc3noc(C)n3)C2)no1 (stereo not given),-90.9
13,COCCNc1ccc(-c2noc([C@@H]3CCCN3)n2)cn1,39.8
14,Cn1cnc2c1C(COCC1CC1)CN(C(=O)c1cscn1)C2 (stereo not given),-46.3
15,Cc1nn(C)c(C)c1CN(C)CC1(O)CCCN(C)C1 (stereo not given),-56.8
16,CN1CCc2cc(C(CNS(=O)(=O)c3cccs3)N3CCCC3)ccc21 (stereo not given),15.5
17,c1cnc(N2CCC3(COCc4cnc(-c5cccnc5)nc43)C2)nc1 (stereo not given),-78.5
18,CN(C)c1ncc(CNC(=O)Nc2ccccc2F)n1C,-31
19,Cc1ccc(C(=O)N2CC[C@@H]3[C@H]2CCC(=O)N3CCN(C)C)cn1,-2.53
20,Cc1cc(C(=O)Nc2ccc3oc(=O)n(CCN(C)C)c3c2)c(C)o1,8.61
21,Cc1nc(OCC(=O)N2CCCC2)cc(-n2cccn2)n1,-111
22,Cn1ccnc1CN1CCC2(CC(=O)N(c3ccsc3)C2)C1 (stereo not given),-95.1
23,CC(NC(=O)NC1CCN(Cc2ccncc2)CC1)c1cccc(F)c1 (stereo not given),-98.2
24,CCC(=O)N1CCC2(CC1)COc1ccccc1S(=O)(=O)N(C)C2,-29.3
25,Cc1nc(CN2CCc3nc(N4CCCC4)nc(NC(C)C)c3C2)cs1,57.3
26,CC(=O)N[C@@H]1CN(C2CCN(c3cccc(Cl)c3)CC2)C[C@H]1C(C)C,-10.3
27,Cc1ccc2c(c1)OCCCC2NC1CCN(C)CC1 (stereo not given),50.3
